HP1b binding inh = HTS for Inhibitors of HP1-beta Chromodomain Interactions with Methylated Histone Tails | Chromobox protein homolog 1 (Homo sapiens), P83916 | AlphaScreen HP1-beta / biotin-H3K9me3 peptide binding | Potency, µM (highest dose often 114 µM), inactives show top-dose activity change, negative = inhibition, usual class: inhibitors | 390,000 tested, 0.56% active; also: nearly all actives have a fitted effect of over 70% in size
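Compound inhibition of the preformed complex between 50 nM HP1-beta and 50 nM biotinylated H3K9me3 peptide was read by AlphaScreen. Buffer was PBS pH 7.4 with 0.01% Tween-20. Incubations ran 30 min at room temperature, with 10 ug/mL donor/acceptor beads.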
L3MBTL1 inh = qHTS Assay for the Inhibitors of L3MBTL1. Lethal(3)malignant brain tumor-like protein 1 (Homo sapiens), Q9Y468. AlphaScreen L3MBTL1–H3K9me1 peptide binding. Potency, µM (series often up to 57.1 µM), for the others: at the top dose activity, negative = inhibition, actives largely listed as inhibitors. 230,000 tested, 0.66% active; also: % is scaled to controls: 0 for no effect and ±100 for the full control effect; nearly all actives have a fitted effect of over 60% in size
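AlphaScreen proximity signal between nickel-chelate acceptor and streptavidin donor beads (final 10 ug/mL) reports binding of 50 nM L3MBTL1 to 75 nM biotin-H3 K9me1 peptide; complex incubated with compounds 30 min at room temperature; cefsulodin titration as control.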
JMJD2A Tudor inh = qHTS Assay for Inhibitors of JMJD2A-Tudor Domain. Lysine-specific demethylase 4A (Homo sapiens), O75164. AlphaScreen JMJD2A-Tudor / H3K4me3 peptide binding. Potency, µM (top dose mostly 114 µM), for inactives: at the highest dose activity change, negative = inhibition, actives largely listed as inhibitors. 390,000 tested, 4.4% active. AID 504339, 2011; also: % is scaled to controls: 0 for no effect and ±100 for the full control effect; nearly all actives have a fitted effect of over 50% in size
Target sequence (O75164 whole entry, looked up, the tested form may be a part): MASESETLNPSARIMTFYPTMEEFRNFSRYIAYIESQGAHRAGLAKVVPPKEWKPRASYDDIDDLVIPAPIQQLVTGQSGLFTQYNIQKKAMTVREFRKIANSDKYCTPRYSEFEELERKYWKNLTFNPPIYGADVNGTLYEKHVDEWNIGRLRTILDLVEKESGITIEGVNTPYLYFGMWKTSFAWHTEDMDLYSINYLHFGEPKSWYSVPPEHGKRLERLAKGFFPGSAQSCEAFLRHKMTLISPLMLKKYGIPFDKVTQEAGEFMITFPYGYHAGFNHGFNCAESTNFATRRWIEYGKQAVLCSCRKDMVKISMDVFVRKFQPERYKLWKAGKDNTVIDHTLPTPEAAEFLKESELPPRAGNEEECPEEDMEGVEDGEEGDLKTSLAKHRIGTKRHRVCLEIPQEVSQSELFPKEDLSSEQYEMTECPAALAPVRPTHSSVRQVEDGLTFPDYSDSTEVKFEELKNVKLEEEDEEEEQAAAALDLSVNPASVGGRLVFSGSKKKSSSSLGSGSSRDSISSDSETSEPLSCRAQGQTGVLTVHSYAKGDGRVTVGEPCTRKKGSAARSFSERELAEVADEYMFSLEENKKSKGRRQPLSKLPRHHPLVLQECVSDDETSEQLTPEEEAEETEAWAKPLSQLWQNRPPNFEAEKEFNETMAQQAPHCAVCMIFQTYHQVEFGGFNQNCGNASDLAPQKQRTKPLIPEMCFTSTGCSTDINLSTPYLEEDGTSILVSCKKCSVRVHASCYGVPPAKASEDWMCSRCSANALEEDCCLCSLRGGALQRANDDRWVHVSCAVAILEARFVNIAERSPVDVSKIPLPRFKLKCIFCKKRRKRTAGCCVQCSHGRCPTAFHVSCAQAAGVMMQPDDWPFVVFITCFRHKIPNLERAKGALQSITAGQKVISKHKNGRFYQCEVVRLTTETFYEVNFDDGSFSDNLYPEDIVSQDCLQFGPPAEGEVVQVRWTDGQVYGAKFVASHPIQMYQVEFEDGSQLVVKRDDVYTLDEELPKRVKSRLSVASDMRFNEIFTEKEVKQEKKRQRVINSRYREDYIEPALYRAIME
G9a block = qHTS Assay for Inhibitors of Histone Lysine Methyltransferase G9a; Histone-lysine N-methyltransferase EHMT2 (Homo sapiens), Q96KQ7; G9a H3K9 monomethylation, AlphaScreen, 2 h; Potency, µM (highest dose often 102 µM), for inactives: top-dose activity, negative = inhibition, actives largely listed as inhibitors; 350,000 tested, 8.8% active; AID 504332, 2011; also: % is scaled to controls: 0 for no effect and ±100 for the full control effect; nearly all actives have a fitted effect of over 75% in size
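Chemiluminescent proximity detection of H3K9 monomethylation, read after 10 min bead incubation in the dark. Reaction: 20 nM G9a, 500 nM biotin-H3K9 peptide, 20 uM SAM cofactor, 2 h, room temperature, following 15 min enzyme-compound preincubation.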
BAZ2B inh = qHTS Assay for Inhibitors of BAZ2B; AlphaScreen BAZ2B-H3K14Ac peptide displacement; Potency, µM (series often up to 114 µM), for inactives: at the top dose activity change, negative = inhibition, most hits filed as inhibitors; 360,000 tested, 4.4% active; AID 504333, 2011; also: % is scaled to controls: 0 for no effect and ±100 for the full control effect; nearly all actives have a fitted effect of over 60% in size
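Protein-peptide AlphaScreen: BAZ2B 50 nM, b-H3K14Ac 50 nM, 1x PBS pH 7.4 + 0.01% Tween-20. Preincubation 30 min RT; cpd 30 min RT (top 110 uM); beads 20 min RT, light-protected.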
Sfp PPTase inh = qHTS Assay for Inhibitors of Bacillus subtilis Sfp phosphopantetheinyl transferase (PPTase); 4'-phosphopantetheinyl transferase ffp (Bacillus subtilis), Q9F4F7; Biochemical Sfp PPTase activity, qHTS; Potency, µM, for inactives: largest response in the series, negative = inhibition, most hits filed as inhibitors; 310,000 tested, 3.5% active;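 also: the enzyme is Sfp with the accession as filed and its product quenches rhodamine fluorescence; 0% = enzyme reaction without inhibitor and -100% = no enzyme wells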
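With Hepes-Na pH 7.6 buffer containing 10 mM MgCl2, Sfp (15 nM) modified BHQ-2-YbbR (12.5 uM) using rhodamine-CoA (5 uM). Two reads 30 minutes apart at 525/598 nm yielded each well's rate.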
An asterisk follows results filed as active; ? = inconclusive; / = not tested or not shown; [ ] = remark or other dose. Most compounds without a hit are left out; they make up all but 12% or so of the library. Calls follow the shape of the dose curve; as a rule, active = well fitted curve in the direction sought with a large enough effect; inconclusive = small, poorly fitted or top-dose-only effect, or another doubt; inactive = no such curve, though single readings can be large; an effect the other way counts as inactive or inconclusive. Potency is read from the fitted curve at half-maximal effect.

SMILES	HP1b binding inh	L3MBTL1 inh	JMJD2A Tudor inh	G9a block	BAZ2B inh	Sfp PPTase inh
CCn1c(SCC(=O)Nc2ccc3c(c2)OCO3)nc2c1c(=O)n(C)c(=O)n2C	25%	/	-10%	12%[2.33 µM]	4%	18%
Cc1ccc(C(=O)N2CCN(c3ccc(NC(=O)COc4ccccc4C)cc3)CC2)cc1	-17%	-9%[11.4 µM]	?	40µM*	35µM*	-18%
CCOc1ccc(C(=S)NC2CCCCC2)cc1	-20%	-1%	-9%	10µM*	-20%	6%
COC(=O)c1c(-c2ccc(Cl)cc2)noc1N1CCN(c2ccc(OC)cc2)CC1	17%[57 µM]	/	-8%	-41%[59 µM]	0%	/
CCN=c1scc(-c2ccc(F)cc2)n1/N=C/c1ccccn1	?	-26%	?	16µM*	/	?
COc1ccc2c(c1)S(=O)(=O)c1ccccc1N2	27%	3%	-19%	14%	-2%	13%
COc1ccc(N=Cc2nc(-c3ccco3)oc2O)cc1	24%	2%	-15%	?	-5%	10%
Cc1ccc(Cl)c2sc(N3CCN(C(=O)c4ccco4)CC3)nc12	-9%	-16%	-19%	-4%[0.501 µM]	-38%	/
COc1cc(OC)cc(C(=O)NCCCNC(=O)c2ccccn2)c1	25%	/	-2%	8%	-22%	5%
Cc1ccc2occ(-c3cc(-c4ccc(Cl)cc4)nc4c3COc3ccccc3-4)c(=O)c2c1	35%	/	-10%	20%[59 µM]	-21%	/
Cc1ccc(/C=N/NC(=O)C2(O)c3ccccc3-c3ccccc32)o1	30%	-8%	-8%	56µM*	-31%	?
CCOc1ccc(C(=O)NC(=S)NCc2cccnc2)cc1	28%	7%	-4%	1µM*	-8%	9%
Oc1c(C=Nc2ccccc2)sc(=S)n1Cc1ccccc1	43%	-3%	7%	-5%	-22%	24%
Cc1ccc(C)c(NC(=O)CSc2nc3ccc(N4C(=O)c5ccccc5C4=O)cc3s2)c1	42%	-3%	-21%	11µM*	-1%	-19%
COc1ccc(/C=C2\N=C(C(C)(C)C)OC2=O)c(OC)c1	18%[57 µM]	/	-26%	-11%[59 µM]	-15%	14%
CC(=O)OC1CCC2(C)C(=CCC3C2CCC2(C)C3C[C@@H]3O[C@]32C(C)=O)C1 (some centres undefined)	/	/	/	/	/	0%
O=C1CC(C(=O)Nc2cc(Cl)ccc2Cl)n2ncnc2N1 (centres undefined)	55%	-21%	-5%	10µM*	5%	17%
CCCCNC(=S)Nc1cccc2cnccc12	3%	-4%	-6%	45µM*	12%	-17%
O=C1c2cc(O)cc(O)c2C(=O)c2c1cc(O)c([C@@H](CO)CCO)c2O	?	/	79µM*	/	/	/
CC(c1ccccn1)C(C)(O)C(C)c1ccccn1 (centres undefined)	29%	/	-3%	/	/	/
Cc1[nH]nc2c1/C(=N/O)CC(c1ccccc1)C2 (centres undefined)	36%	30%	-2%	-34%[59 µM]	13%	-4%
CN(C)CCCNC(=O)C1(O)c2cc(Br)ccc2NC(=O)N1c1ccc(Cl)cc1 (centres undefined)	6%	/	-3%	2%[12.7 µM]	-2%	23%
CCN(CC(=O)Nc1ccc(OC)cc1)C(=O)c1ccc2ccccc2c1	15%	0%	-9%	/	/	/
Cc1nc2c(C(=O)NCc3ccccc3)c[nH]n2c(=O)c1Cl	19%	-1%	-28%	79µM*	-1%	17%
COc1ccc2c(c1)CCCC2NS(=O)(=O)OCC(Cl)(Cl)Cl (centres undefined)	134%	11%	31%	/	18%	-4%
SMILES	HP1b binding inh	L3MBTL1 inh	JMJD2A Tudor inh	G9a block	BAZ2B inh	Sfp PPTase inh
c1ccc2[nH]c(NCCCN3CCOCC3)nc2c1	16%	0%	-19%	-26%	-4%	7%
CCOC(=O)c1c(C)[nH]c(C)c1C(=O)CN1C(=O)NC2(CCCCCC2)C1=O	20%	13%	-16%	22µM*	9%	/
Cc1ccc(-n2c(=S)[nH]c3[nH]ncc3c2=O)cc1	42%	/	-30%	35µM*	?	-25%
COc1cc(/C=N/n2cc(-c3ccccc3)[nH]c2=S)cc(OC)c1O	-25%	-18%	1.3µM*	0.5µM*	-19%	20µM*
COc1ccc(-c2nc(-c3ccccc3)nc(Cl)c2C#N)cc1	30%	13%	?	?	4%	-13%
Oc1ccc(Br)cc1/C=N/n1c(C2CCCCC2)n[nH]c1=S	-18%	/	?	50µM*	?	-2%
O=S(=O)(c1ccccc1)c1nc(-c2ccco2)oc1NCc1ccco1	?	-11%	?	?	?	-7%
CC(=O)SC1CC2=CC(=O)CC[C@@]2(C)C2CC[C@@]3(C)[C@@H](CC[C@@]34CCC(=O)O4)C12 (some centres undefined)	/	/	/	-17%[2.33 µM]	/	-4%
COc1ccc(NC(=O)Cc2coc3cc(C)c(C(C)C)cc23)cc1S(=O)(=O)N1CCOCC1	8%	-6%	-30%	10µM*	?	-1%
Cc1cc(O)c(-c2ccnc3cc(-c4ccccc4)nn23)cc1Cl	65%	/	9%	3%[59 µM]	-5%	/
NC(=S)N/N=C/c1cccnc1	/	/	/	6%[12.7 µM]	/	-26%
O=C1CCN(Cc2ccccc2)C=C1c1ccc2ccccc2c1	-17%	-13%	45µM*	/	/	/
CC1CCc2cc(F)ccc2N1C(=O)c1cc2nc(-c3ccco3)cc(C(F)(F)F)n2n1 (centres undefined)	26%	7%	2%	50µM*	3%	-9%
O=C1CSC(=S)N1/N=C/c1cc(Br)ccc1O	/	/	/	10µM*	5µM*	-15%
Cc1cccc(N2C(=O)/C(=C/c3cccnc3)SC2=S)c1	-8%	?	?	16µM*	?	14%
C=CCSc1ncc(CO)n1Cc1ccccc1	43%	4%	-5%	-40%	-19%	20%
COc1ccccc1/C=C/C(=O)NCC(=O)N/N=C/c1ccc(C)o1	16%	/	-15%	45µM*	-1%	-30%
Cc1ccc(-c2n[nH]c(=S)n2/N=C/C=C/c2ccccc2[N+](=O)[O-])cc1	?	/	-36%	0.28µM*	?	?
CC1(C)CC(=O)C(c2c[nH]c3ccccc23)C(=O)C1	51%	20%	3%	/	16%	79µM*
CCN(CC)c1ccc(NS(=O)(=O)c2ccc(-c3cnc(C4CC4)o3)cc2)c(C)c1	?	/	18µM*	?	14µM*	/
CC(OC(=O)c1cc(=O)[nH]c2ccccc12)C(=O)N1C(C)CCCC1C (centres undefined)	44%	3%	18µM*	25%[2.33 µM]	3%	/

Compound activity (PubChem)
